In PubChem BioAssay (NCI):
This is part of a sample that, as a whole, favours compounds with a hit. Of some 83,000 tested, about 20% had one in any assay.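 The test compound was applied at a single concentration to cells in 96-well plates for 48 hours, and percent growth was recorded.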 The source made the active and inactive calls. The calls were made as follows: active = growth percent below 10; inactive = the rest.

Legend:
Assay in all cases: NCI-60 one-dose screen, 48 h (100 = growth as untreated, 0 = no growth, -100 = all killed)
Conditions in all cases: 10 µM unless noted
T-47D breast = test system: T-47D breast
BT-549 breast = test system: BT-549 breast
SW-620 colon = test system: SW-620 colon
MCF7 breast = test system: MCF7 breast
HCT-116 colon = test system: HCT-116 colon
HCC-2998 colon = test system: HCC-2998 colon
KM12 colon = test system: KM12 colon
MDA-MB-435 melanoma = test system: MDA-MB-435 melanoma

Measured: growth

CSc1nc(-c2cccc(NC(=O)CCl)c2)c(C#N)c(=O)n1C
inactive: T-47D breast 34.5% | BT-549 breast 53.4% | SW-620 colon 27.3% | MCF7 breast 20.6% | HCC-2998 colon 116% | KM12 colon 98.5%
active: HCT-116 colon 7.55%

Cc1cc(C)nc(SC2=C(Nc3cc(Cl)ccc3O)C(=O)N(Cc3ccccc3)C2=O)n1
active: KM12 colon -23.1% [30 µM]
inactive: T-47D breast 60.8% [30 µM] | BT-549 breast 85.2% [30 µM] | MDA-MB-435 melanoma 71.6% [30 µM] | SW-620 colon 91.8% [30 µM] | HCT-116 colon 83% [30 µM]

COc1cc2c(cc1OC)C(Sc1ccc(SC)cc1)c1c(nc(N)c(C#N)c1N)O2 (centres undefined)
active: T-47D breast -47.1% | BT-549 breast -73.9% | SW-620 colon -68.9% | MCF7 breast -51.2% | HCT-116 colon -86.8% | HCC-2998 colon -84.9% | KM12 colon -72%

CCNC(=O)Oc1ccc(/C(=C(\C)c2ccc(Cl)cc2)c2ccc(OCCN(CC)CC)cc2)cc1
inactive: T-47D breast 25.5% | BT-549 breast 68.8% | MCF7 breast 16.5% | HCT-116 colon 38.6% | HCC-2998 colon 51% | KM12 colon 37.5%
active: SW-620 colon 2.28%

COc1ccc(C(=S)N2CCN(c3cccc(Cl)c3)CC2)cc1
inactive: T-47D breast 89.9% | BT-549 breast 90.8% | MDA-MB-435 melanoma 106% | SW-620 colon 101% | HCT-116 colon 89.2% | KM12 colon 104%

O=C1c2cccc3cccc(c23)C(=O)N1CCCCCN1CCN(CCCCCOc2ccc(-c3nc4ccc(N5CCOCC5)cc4[nH]3)cc2)CC1
inactive: BT-549 breast 29.9% | MDA-MB-435 melanoma 36.4% | SW-620 colon 17.1% | HCT-116 colon 73% | KM12 colon 20.6%
active: T-47D breast 0.907%

OC(COc1cccc2ccccc12)CN1CCN(c2ccccc2Cl)CC1 (centres undefined)
inactive: T-47D breast 74.5% | BT-549 breast 106% | MDA-MB-435 melanoma 100% | SW-620 colon 88.5% | HCT-116 colon 71.4% | KM12 colon 99.7%

O=C(NCCN1CCOCC1)Nc1ccc(-c2cc3c(Nc4ccc(Oc5cccc(C(F)(F)F)c5)c(Cl)c4)ncnc3s2)cc1
active: T-47D breast -1.15% | SW-620 colon -46.8% | MCF7 breast -2.16% | HCT-116 colon -13% | HCC-2998 colon 5.37% | KM12 colon -65%
inactive: BT-549 breast 40%

C#CCOc1ccc2ncnc(Nc3cccc(CNC(=O)CCl)c3)c2c1
inactive: T-47D breast 29.6% [8.25 µM] | BT-549 breast 47.7% [8.25 µM] | MDA-MB-435 melanoma 49.6% [8.25 µM] | SW-620 colon 30.4% [8.25 µM] | HCT-116 colon 26% [8.25 µM] | HCC-2998 colon 99% [8.25 µM] | KM12 colon 63.2% [8.25 µM]

O=C1/C(=C/c2ccccc2)SC(=S)N1CCc1ccc(O)cc1
inactive: T-47D breast 54.3% | BT-549 breast 106% | SW-620 colon 95.6% | MCF7 breast 112% | HCT-116 colon 95.9% | HCC-2998 colon 107% | KM12 colon 87.8%

CCCn1c(=O)[nH]c(N)c([C@H]2c3ccccc3Oc3[nH]c(=O)n(CCC)c(=O)c32)c1=O
inactive: T-47D breast 34.7% | BT-549 breast 42.8% | MDA-MB-435 melanoma 84.4% | SW-620 colon 61.2% | HCT-116 colon 32.5% | HCC-2998 colon 104% | KM12 colon 99.8%

CC1SC(c2ccc(N(C)C)cc2)N(NC(=O)C(O)(c2ccccc2)c2ccccc2)C1=O (centres undefined)
inactive: T-47D breast 87.6% | BT-549 breast 93.1% | MDA-MB-435 melanoma 84.3% | SW-620 colon 104% | HCT-116 colon 80.8% | KM12 colon 87.4%

COc1ccc(C2Nc3c(c(C(C)(C)C)nn3-c3ccccc3)C(=O)CS2)cc1 (centres undefined)
inactive: T-47D breast 96.5% | BT-549 breast 122% | SW-620 colon 107% | MCF7 breast 92.9% | HCT-116 colon 97.7% | HCC-2998 colon 102% | KM12 colon 98.2%

O=C1/C(=C/N2N=C(c3ccc4ccccc4c3)CC2c2ccccc2O)SC(=S)N1c1cccnc1 (centres undefined)
active: BT-549 breast 6.36%
inactive: T-47D breast 44.5% | SW-620 colon 24% | MCF7 breast 17.3% | HCT-116 colon 10.9% | HCC-2998 colon 28.5% | KM12 colon 18.2%

COc1ccc(/C=C\c2cc(OC)c(OC)c(OC)c2)cc1OCC(=O)Nc1ccc2nc(C)sc2c1
inactive: BT-549 breast 38% | SW-620 colon 38% | HCT-116 colon 23.4% | HCC-2998 colon 86.1% | KM12 colon 19%
active: T-47D breast 6.4% | MDA-MB-435 melanoma -3.48%

Nc1n[nH]c2cc(F)c([C@@H]3Nc4ccc5[nH]ncc5c4[C@H]4C5CCC(C5)[C@@H]34)cc12 (some centres undefined)
active: BT-549 breast -7.74% | MDA-MB-435 melanoma -15.3% | HCT-116 colon -29.3% | KM12 colon 1.62%
inactive: T-47D breast 97.6% | SW-620 colon 21.7% | HCC-2998 colon 15.9%

O=C(CCCCC(=O)N/N=C\c1ccccc1O)N/N=C\c1ccccc1O
inactive: T-47D breast 35.5% | BT-549 breast 38.4% | SW-620 colon 34.2% | MCF7 breast 27.5% | HCT-116 colon 25.5% | HCC-2998 colon 21.4% | KM12 colon 33.6%

O=C1c2ccccc2C(=O)c2c1ccc1[nH]c(-c3cccs3)nc21
inactive: T-47D breast 56.1% | BT-549 breast 65.5% | MDA-MB-435 melanoma 101% | SW-620 colon 90.7% | HCT-116 colon 70.5% | HCC-2998 colon 99.3% | KM12 colon 70.5%

CCOc1nc(-c2ccccc2)cc2c(O)c(C(=O)N/N=C/c3ccc(O)cc3O)[nH]c(=O)c12
inactive: T-47D breast 34.3% | BT-549 breast 58.9% | MDA-MB-435 melanoma 48.3% | SW-620 colon 44.6% | HCT-116 colon 18.6% | KM12 colon 42.3%

COc1ccc(-c2nc3ccc(-c4nc5ccc(N6CCN(c7ccncc7)CC6)cc5[nH]4)cc3[nH]2)cc1OC
active: T-47D breast 6.91%
inactive: BT-549 breast 39.4% | MDA-MB-435 melanoma 31.4% | SW-620 colon 35.6% | HCT-116 colon 17.8% | HCC-2998 colon 34.9% | KM12 colon 92.8%

c1ccc(CCNc2ncnc3[nH]ncc23)cc1
inactive: T-47D breast 79.3% | BT-549 breast 97.7% | MDA-MB-435 melanoma 112% | SW-620 colon 113% | HCT-116 colon 98.3% | HCC-2998 colon 115% | KM12 colon 109%

CCCc1cc(=O)n2c(C(=O)Nc3cccc(C(=O)OCC)c3)c(C(=O)Nc3ccc(F)cc3)sc2n1
inactive: T-47D breast 53.9% [30 µM] | BT-549 breast 82.5% [30 µM] | MDA-MB-435 melanoma 73.4% [30 µM] | SW-620 colon 55.9% [30 µM] | HCT-116 colon 17.7% [30 µM] | KM12 colon 82.9% [30 µM]

OCC(O)c1nc2ccc3[nH]ncc3c2c2c1CCCC2 (centres undefined)
inactive: T-47D breast 14% | MDA-MB-435 melanoma 17.4% | HCC-2998 colon 29.5%
active: BT-549 breast -24.6% | SW-620 colon 3.04% | HCT-116 colon 1.98% | KM12 colon 4.4%

CCCOc1ccc2nc(NC(=O)OC)[nH]c2c1
active: MDA-MB-435 melanoma -49.3% | HCT-116 colon 9.34% | HCC-2998 colon -14% | KM12 colon 5.74%
inactive: T-47D breast 89.8% | BT-549 breast 33.4% | SW-620 colon 22.8%

Nc1ccn(-c2ccc(Br)cc2)c(=O)n1
inactive: T-47D breast 202% | BT-549 breast 105% | SW-620 colon 98.8% | MCF7 breast 108% | HCT-116 colon 102% | HCC-2998 colon 29.7% | KM12 colon 121%

COc1cccc(Nc2nc(SC)nc(-c3cccc([N+](=O)[O-])c3)c2C#N)c1
inactive: T-47D breast 62.4% | BT-549 breast 96.1% | SW-620 colon 75% | MCF7 breast 72.9% | HCT-116 colon 28.2% | HCC-2998 colon 95.3% | KM12 colon 98.4%

CCN1CCC2(CC1)NC(=O)c1c(c3ccc(Cl)c(Cl)c3n1C)C2C#N (centres undefined)
active: MDA-MB-435 melanoma -59.9% | HCC-2998 colon -5.34%
inactive: T-47D breast 75% | BT-549 breast 37.2% | SW-620 colon 37.6% | HCT-116 colon 14% | KM12 colon 41.2%

COc1cc(-c2nc(C(=O)NCC(=O)NO)nn2-c2ccc(Cl)cc2)cc(OC)c1OC
inactive: T-47D breast 88.2% | BT-549 breast 105% | MDA-MB-435 melanoma 100% | SW-620 colon 97.1% | HCT-116 colon 101% | KM12 colon 95.9%

COc1cccc2c1C(=O)c1c(O)c3c(c(O)c1C2=O)C[C@](O)(C(=O)CO)C[C@H]3O[C@@H]1C[C@@H](NC(=O)CCCCCN(C)C2(c3ccc(F)cc3)CC3CCC2C3)[C@H](O)[C@@H](C)O1 (some centres undefined)
inactive: T-47D breast 86.3% | BT-549 breast 52%
active: MDA-MB-435 melanoma -17.9% | SW-620 colon -74.9% | HCT-116 colon -91.8% | KM12 colon -68.5%
